Assay results reported in the supplement of paper PMC11732987, “Enantioselective OTUD7B fragment discovery through chemoproteomics screening and high-throughput optimisation” (Communications Chemistry, 2025).

How the values were obtained:
Assay in all cases: log2 ratio of Biotin-Ahx-Ub-VS probe labelling (fragment/DMSO); higher = less target engagement (more negative = stronger competition), active = hit call of the paper (q ≤ 0.05, log2 ratio ≤ -1)
Conditions in all cases: compound concentration: 200 uM; treatment time: 3 h
[1] = biological target: USP34 (UniProt Q70CQ2)
Procedure, shortened: (§1)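 HEK293T lysate (495 µg per sample, in Tris/CHAPS/IGEPAL buffer with protease inhibitors) was treated in triplicate with fragment at 200 µM or with DMSO for 3 h. It was then treated with Biotin-Ahx-Ub-VS (0.5 µM final) for 1 h. Labelled DUBs were NeutrAvidin-enriched, digested with LysC and trypsin, and run by diaPASEF LC-MS/MS. Spectronaut label-free quantities were global-median-normalised. Values are average log2 ratios fragment/DMSO by unpaired t-test, using proteins with ≥2 unique peptides.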

[2] = biological target: T1, USP36 (UniProt Q9P275)
T1 sequence (whole entry): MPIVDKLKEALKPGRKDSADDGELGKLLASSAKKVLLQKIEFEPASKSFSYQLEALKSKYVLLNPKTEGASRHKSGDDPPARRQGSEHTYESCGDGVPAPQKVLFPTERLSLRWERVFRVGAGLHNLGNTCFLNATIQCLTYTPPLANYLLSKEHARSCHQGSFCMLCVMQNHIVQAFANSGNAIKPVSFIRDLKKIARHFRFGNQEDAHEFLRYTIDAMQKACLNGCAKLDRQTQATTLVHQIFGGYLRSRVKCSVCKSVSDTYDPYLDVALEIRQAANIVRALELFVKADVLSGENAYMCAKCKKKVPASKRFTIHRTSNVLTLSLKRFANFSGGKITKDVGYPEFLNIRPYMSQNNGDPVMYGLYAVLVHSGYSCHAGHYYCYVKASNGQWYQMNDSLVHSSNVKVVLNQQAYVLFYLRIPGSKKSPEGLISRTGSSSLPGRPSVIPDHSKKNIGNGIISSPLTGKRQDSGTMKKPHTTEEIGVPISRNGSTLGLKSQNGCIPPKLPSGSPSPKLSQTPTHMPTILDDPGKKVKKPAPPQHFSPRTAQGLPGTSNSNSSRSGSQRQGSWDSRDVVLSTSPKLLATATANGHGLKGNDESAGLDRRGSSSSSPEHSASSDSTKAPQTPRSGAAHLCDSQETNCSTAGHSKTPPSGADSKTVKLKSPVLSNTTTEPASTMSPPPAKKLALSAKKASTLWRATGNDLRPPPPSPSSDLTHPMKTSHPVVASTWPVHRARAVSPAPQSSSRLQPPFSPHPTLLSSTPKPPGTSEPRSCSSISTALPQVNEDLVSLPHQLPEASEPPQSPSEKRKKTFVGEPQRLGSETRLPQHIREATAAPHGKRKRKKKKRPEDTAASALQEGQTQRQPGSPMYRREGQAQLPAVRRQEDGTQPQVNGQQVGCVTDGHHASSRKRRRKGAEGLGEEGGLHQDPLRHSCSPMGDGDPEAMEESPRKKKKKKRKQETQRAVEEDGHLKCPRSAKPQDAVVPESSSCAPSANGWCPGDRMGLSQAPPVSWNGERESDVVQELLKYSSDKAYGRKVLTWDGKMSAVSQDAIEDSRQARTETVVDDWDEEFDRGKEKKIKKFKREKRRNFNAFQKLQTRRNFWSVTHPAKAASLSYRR
Procedure, shortened: as §1

[3] = biological target: T2, USP38 (UniProt Q8NB14)
T2 sequence (whole entry): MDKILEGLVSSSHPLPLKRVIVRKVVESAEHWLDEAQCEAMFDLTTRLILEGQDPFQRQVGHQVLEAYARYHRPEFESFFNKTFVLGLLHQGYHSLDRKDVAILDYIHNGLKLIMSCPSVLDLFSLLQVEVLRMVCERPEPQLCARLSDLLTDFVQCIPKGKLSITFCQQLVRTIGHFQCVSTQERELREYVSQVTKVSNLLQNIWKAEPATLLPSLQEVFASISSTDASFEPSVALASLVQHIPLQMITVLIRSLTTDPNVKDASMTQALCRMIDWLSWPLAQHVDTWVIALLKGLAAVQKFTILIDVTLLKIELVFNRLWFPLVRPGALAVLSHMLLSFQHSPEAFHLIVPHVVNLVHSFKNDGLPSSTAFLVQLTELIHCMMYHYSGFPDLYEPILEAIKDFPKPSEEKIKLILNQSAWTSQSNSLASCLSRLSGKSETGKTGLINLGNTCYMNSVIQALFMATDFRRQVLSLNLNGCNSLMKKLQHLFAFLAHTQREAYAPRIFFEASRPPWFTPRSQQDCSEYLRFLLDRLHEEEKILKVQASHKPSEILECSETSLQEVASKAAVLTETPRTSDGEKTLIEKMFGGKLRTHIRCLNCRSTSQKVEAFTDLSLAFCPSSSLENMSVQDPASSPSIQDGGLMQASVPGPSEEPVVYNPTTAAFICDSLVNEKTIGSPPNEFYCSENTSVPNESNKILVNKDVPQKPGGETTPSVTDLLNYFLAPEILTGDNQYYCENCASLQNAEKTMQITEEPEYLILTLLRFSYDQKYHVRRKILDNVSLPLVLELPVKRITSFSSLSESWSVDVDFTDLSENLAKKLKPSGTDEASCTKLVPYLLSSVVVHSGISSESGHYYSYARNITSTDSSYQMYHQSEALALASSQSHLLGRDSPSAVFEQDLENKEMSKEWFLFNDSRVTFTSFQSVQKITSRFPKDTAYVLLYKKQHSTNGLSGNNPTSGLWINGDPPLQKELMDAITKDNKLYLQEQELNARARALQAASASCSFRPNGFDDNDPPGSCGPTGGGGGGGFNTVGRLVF
Procedure, shortened: as §1

[4] = biological target: T3, USP39 (UniProt Q53GS9)
T3 sequence (whole entry): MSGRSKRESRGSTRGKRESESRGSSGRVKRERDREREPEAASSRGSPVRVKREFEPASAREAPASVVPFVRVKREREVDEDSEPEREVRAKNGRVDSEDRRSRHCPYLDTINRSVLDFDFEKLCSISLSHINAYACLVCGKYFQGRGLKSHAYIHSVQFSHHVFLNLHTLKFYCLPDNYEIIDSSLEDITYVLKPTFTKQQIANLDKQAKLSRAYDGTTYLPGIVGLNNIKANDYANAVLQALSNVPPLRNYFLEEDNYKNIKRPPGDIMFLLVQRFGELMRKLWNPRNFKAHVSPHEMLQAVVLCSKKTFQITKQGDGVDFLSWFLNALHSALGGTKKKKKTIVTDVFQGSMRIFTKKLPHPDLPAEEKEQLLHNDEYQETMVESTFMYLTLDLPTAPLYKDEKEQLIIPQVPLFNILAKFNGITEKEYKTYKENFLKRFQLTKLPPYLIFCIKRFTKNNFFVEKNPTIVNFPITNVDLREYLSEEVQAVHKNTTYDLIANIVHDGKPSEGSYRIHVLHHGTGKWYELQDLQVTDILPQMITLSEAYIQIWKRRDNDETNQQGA
Procedure, shortened: as §1

[5] = biological target: T4, USP4 (UniProt Q13107)
T4 sequence (whole entry): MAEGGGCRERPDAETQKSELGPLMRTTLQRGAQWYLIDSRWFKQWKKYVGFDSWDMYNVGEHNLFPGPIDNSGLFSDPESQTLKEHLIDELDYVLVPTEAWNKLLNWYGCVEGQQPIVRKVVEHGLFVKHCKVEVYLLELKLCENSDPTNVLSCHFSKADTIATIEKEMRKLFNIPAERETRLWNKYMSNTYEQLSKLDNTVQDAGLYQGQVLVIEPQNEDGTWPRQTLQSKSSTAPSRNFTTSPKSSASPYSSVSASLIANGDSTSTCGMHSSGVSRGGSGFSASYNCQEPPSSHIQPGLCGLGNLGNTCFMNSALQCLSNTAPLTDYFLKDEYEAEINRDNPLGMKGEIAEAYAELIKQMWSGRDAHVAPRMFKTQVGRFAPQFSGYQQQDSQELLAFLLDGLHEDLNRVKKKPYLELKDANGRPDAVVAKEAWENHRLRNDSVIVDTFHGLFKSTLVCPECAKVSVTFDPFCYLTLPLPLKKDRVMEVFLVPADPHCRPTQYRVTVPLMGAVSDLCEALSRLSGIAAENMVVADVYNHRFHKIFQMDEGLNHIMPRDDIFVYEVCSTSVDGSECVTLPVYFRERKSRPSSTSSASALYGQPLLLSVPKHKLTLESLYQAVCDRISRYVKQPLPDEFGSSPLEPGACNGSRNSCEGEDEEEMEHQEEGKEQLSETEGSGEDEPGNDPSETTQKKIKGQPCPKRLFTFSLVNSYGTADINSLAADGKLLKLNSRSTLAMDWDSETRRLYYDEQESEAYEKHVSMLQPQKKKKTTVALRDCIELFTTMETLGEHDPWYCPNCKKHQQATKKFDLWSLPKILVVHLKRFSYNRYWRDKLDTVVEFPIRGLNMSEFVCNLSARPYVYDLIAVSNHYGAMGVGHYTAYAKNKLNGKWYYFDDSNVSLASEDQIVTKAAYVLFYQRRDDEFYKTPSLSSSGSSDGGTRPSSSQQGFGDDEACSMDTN
Procedure, shortened: as §1

Measured: log2 ratio of Biotin-Ahx-Ub-VS probe labelling

USP34, sequence (Q70CQ2 whole entry, the tested form may be a part): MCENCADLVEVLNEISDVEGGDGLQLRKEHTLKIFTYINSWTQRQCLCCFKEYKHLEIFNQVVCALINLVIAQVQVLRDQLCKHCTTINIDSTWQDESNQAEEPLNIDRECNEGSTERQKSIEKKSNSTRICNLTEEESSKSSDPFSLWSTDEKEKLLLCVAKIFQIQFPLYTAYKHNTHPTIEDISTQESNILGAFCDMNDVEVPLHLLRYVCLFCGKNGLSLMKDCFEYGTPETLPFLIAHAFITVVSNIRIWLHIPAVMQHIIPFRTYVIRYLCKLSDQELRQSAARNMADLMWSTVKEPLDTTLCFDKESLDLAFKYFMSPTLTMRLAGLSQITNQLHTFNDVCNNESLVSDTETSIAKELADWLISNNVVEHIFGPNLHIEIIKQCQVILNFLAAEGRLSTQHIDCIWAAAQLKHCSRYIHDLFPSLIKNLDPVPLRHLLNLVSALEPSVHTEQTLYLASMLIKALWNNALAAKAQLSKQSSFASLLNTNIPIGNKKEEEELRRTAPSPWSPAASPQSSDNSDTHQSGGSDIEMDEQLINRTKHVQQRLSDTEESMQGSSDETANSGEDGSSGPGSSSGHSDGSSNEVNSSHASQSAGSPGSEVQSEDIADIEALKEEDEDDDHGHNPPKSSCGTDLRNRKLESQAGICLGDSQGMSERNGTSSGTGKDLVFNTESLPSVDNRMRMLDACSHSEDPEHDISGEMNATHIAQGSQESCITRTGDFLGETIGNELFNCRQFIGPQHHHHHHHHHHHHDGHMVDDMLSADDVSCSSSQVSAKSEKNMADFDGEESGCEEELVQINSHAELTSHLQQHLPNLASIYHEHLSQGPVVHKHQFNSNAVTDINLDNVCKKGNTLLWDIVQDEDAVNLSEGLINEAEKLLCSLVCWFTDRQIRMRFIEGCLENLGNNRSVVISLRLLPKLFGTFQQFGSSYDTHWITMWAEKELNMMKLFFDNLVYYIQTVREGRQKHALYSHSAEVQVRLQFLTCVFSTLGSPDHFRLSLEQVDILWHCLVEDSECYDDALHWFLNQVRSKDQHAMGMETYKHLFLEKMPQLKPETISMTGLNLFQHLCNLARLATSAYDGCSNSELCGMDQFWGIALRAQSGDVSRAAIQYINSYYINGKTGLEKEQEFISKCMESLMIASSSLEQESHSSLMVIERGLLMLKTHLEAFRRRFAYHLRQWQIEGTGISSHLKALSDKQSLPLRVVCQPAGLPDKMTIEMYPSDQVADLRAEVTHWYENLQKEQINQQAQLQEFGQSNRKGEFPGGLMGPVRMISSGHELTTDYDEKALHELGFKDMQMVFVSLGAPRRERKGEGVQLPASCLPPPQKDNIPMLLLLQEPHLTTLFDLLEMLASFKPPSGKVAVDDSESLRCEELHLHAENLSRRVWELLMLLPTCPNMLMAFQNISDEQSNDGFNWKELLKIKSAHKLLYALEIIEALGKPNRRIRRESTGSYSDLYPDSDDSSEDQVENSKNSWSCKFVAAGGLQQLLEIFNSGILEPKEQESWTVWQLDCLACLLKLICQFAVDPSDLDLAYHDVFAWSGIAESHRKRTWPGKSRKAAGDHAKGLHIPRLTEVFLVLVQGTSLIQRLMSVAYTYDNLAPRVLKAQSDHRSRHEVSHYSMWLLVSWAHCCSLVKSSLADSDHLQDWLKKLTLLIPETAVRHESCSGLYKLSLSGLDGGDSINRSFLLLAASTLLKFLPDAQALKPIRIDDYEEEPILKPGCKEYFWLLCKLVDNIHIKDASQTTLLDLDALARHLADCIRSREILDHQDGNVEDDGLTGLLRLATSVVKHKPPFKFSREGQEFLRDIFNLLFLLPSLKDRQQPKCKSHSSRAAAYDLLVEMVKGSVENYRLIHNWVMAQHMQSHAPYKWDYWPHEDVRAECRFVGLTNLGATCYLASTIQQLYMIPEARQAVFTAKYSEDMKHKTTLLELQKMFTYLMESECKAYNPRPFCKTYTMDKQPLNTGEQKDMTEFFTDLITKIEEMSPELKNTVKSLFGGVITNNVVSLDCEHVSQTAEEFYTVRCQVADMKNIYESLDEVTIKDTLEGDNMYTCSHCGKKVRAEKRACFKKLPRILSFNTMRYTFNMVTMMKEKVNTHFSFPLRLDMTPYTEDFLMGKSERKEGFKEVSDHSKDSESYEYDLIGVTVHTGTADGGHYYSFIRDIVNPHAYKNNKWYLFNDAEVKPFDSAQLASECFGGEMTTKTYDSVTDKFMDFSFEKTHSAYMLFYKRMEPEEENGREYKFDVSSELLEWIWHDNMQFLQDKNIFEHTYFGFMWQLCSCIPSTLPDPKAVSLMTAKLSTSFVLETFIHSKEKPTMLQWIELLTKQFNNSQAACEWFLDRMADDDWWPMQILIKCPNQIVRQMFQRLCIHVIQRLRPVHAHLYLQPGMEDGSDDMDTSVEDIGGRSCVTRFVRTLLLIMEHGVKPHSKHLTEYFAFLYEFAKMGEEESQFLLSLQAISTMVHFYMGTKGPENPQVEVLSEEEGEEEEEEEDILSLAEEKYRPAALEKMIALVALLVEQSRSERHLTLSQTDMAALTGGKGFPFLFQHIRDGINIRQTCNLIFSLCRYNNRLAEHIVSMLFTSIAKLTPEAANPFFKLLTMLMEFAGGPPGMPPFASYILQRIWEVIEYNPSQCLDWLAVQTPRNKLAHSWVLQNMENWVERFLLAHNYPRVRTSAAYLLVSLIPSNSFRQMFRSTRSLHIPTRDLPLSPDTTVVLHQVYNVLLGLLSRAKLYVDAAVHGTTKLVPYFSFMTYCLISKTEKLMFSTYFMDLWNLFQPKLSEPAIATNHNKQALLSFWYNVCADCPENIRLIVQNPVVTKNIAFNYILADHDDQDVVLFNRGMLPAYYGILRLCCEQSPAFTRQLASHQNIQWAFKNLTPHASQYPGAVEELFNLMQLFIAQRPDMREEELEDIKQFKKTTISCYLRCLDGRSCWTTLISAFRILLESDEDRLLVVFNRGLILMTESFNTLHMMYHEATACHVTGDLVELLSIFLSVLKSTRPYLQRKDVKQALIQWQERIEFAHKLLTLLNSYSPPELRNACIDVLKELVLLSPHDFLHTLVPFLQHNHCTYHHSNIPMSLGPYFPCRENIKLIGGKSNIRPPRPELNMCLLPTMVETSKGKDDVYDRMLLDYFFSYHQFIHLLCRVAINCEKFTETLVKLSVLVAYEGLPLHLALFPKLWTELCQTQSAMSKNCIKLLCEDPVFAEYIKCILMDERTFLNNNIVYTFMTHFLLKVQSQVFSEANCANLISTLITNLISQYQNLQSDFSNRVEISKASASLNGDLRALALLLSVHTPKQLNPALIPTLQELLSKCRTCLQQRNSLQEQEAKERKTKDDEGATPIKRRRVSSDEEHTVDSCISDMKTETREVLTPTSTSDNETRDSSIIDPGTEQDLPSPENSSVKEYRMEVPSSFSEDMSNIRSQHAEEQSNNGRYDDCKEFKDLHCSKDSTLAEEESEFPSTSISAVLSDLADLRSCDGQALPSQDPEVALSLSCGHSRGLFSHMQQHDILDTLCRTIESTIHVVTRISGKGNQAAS

Cc1ccccc1OCC(=O)N1CCN(C(=O)CCl)CC1
inactive: [1] -0.131 | [2] -0.102 | [3] -0.159 | [4] 0.114 | [5] -0.0294
